Among the test systems are NCI-H23 lung; NCI-H226 lung; NCI-H322M lung; HOP-62 NSCLC; NCI-H460 lung; 786-0 renal; DU-145 prostate; MDA-MB-231 breast; SF-268 CNS; SNB-19 CNS; UACC-62 melanoma; SK-MEL-28 melanoma; SN12C renal; UO-31 renal; OVCAR-5 ovarian; OVCAR-3 ovarian; NCI/ADR-RES ovarian; MDA-MB-435 melanoma; MCF7 breast; KM12 colon.
What all share (assay): NCI-60 one-dose screen, 48 h (100 = growth as untreated, 0 = no growth, -100 = all killed)
Conditions in all cases: 10 µM unless noted

Compounds without any hit were thinned out: in the full panel of roughly 83,000, 20% have a hit.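 Assay: single dose, 48 h. Readout: percent growth (0 = no net growth; negative = cell death). Active: <10.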 Values without a mark were called inactive. Activity calls are given as the source filed them.

Among the data in PubChem BioAssay (NCI) are growth values, retold here.

With `OC1(c2ccc(Cl)cc2Cl)c2ccccc2C2=NCCN21` (stereo not given), the growth with NCI-H23 lung is 88.5%; in the assay on NCI-H226 lung, 71.3%; in the assay with NCI-H322M lung, 98.6%; in the assay on HOP-62 NSCLC, 78.7%; in the assay with NCI-H460 lung, 105%; with 786-0 renal it was 87.9%. Moreover, the growth with DU-145 prostate is 109%; with MDA-MB-231 breast, 85.2%; in the assay on SF-268 CNS, 103%; with SNB-19 CNS it was 101%; in the assay with UACC-62 melanoma it was 94%; in the assay on SK-MEL-28 melanoma, 111%. Besides, the growth with SN12C renal was 92.4%; with UO-31 renal, 82.1%; with OVCAR-5 ovarian, 94.4%; with OVCAR-3 ovarian it was 85.6%; in the assay on NCI/ADR-RES ovarian, 96.3%; in the assay with MDA-MB-435 melanoma, 98%. For the same compound, the growth in the assay on MCF7 breast is 96.4%; with KM12 colon, 101%.

In the case of `CO[C@@H]([CH2][Hg][S]C#N)[C@@H]([CH2][Hg][S]C#N)OC`, the growth is 92.3% with NCI-H23 lung; 106% in the assay on NCI-H226 lung; 101% with NCI-H322M lung; 99.8% with HOP-62 NSCLC; 127% in the assay with NCI-H460 lung; 120% in the assay on 786-0 renal. Further, the growth with DU-145 prostate is 99.2%; in the assay with MDA-MB-231 breast, 96.1%; in the assay with SF-268 CNS, 100%; in the assay with SNB-19 CNS, 100%; in the assay with UACC-62 melanoma, 88.9%; with SK-MEL-28 melanoma, 104%. Further, the growth was 98.2% in the assay with SN12C renal; 94.6% in the assay with UO-31 renal; 107% in the assay on OVCAR-5 ovarian; -100% (active) in the assay with OVCAR-3 ovarian; 93.7% in the assay on NCI/ADR-RES ovarian; 98.7% in the assay on MDA-MB-435 melanoma. Also, the growth is 31% in the assay on MCF7 breast and 107% in the assay with KM12 colon.

As for `CCOC(=O)/C(C#N)=C/c1ccc(N(CCCl)CCCl)cc1`, the growth in the assay on NCI-H23 lung is 94.9%; in the assay with NCI-H226 lung it was 72.2%; in the assay with NCI-H322M lung, 110%; with HOP-62 NSCLC, 81.7%; with NCI-H460 lung, 41.4%; with 786-0 renal, 84.1%. The growth in the assay with DU-145 prostate was 98.8%; in the assay with MDA-MB-231 breast it was 90.8%; with SF-268 CNS, 77.5%; with SNB-19 CNS, 106%; in the assay with UACC-62 melanoma, 66.5%; in the assay on SK-MEL-28 melanoma, 99%. Besides, the growth in the assay on SN12C renal is 72.4%; with UO-31 renal, 79.3%; with OVCAR-5 ovarian, 106%; with OVCAR-3 ovarian, 108%; with NCI/ADR-RES ovarian, 94.8%; with MDA-MB-435 melanoma it was 94.4%. Further, the values for the growth in the assay on MCF7 breast and with KM12 colon were 71.9% and 106%, respectively.
